“And” between values parts separate entries of the source, which are not always exact repeats. Equal values may be shown once. Results filed as inconclusive are left out. Entries that show only a call come without a potency. More than one record can exist for a structure, and the calls need not agree. The source made the active and inactive calls. Unless noted, the call rests on the fitted dose curve; in most records, active means well fitted curve in the direction sought with a large enough effect in the repeat runs; inconclusive means weak or mixed curves; inactive means no such curve, though single readings can be large; an effect the other way counts as inactive or inconclusive.
Columns and labels:
[1] = qHTS assay to test for compound auto fluorescence at 535 nm (green) in HEK293 cells (AID 720680)
[2] = qHTS assay to test for compound auto fluorescence at 460 nm (blue) in HEK293 cell free culture (AID 720681)
Summary of the method: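 Blue fluorescence (Ex 405/Em 460 nm, triamterene-equivalent) was read immediately after pin transfer of compound or DMSO into medium (DMEM, 10% FBS) without cells.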

[3] = qHTS assay to test for compound auto fluorescence at 535 nm (green) in HEK293 cell free culture (AID 720682)
Summary of the method: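 Cell-free medium (DMEM, 10% FBS) receives compound or DMSO by pintool. Plate read directly at Ex 485/Em 535 nm. Signal converted to fluorescein equivalency.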

[4] = qHTS assay to test for compound auto fluorescence at 590 nm (red) in HepG2 cell free culture (AID 720684)
Summary of the method: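 Cell-free; medium MEM + 10% FBS; compound or DMSO added by pintool; read Ex 540/Em 590 nm; Rose Bengal sodium as red reference fluorophore.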

[5] = qHTS assay to test for compound auto fluorescence at 460 nm (blue) in HepG2 cell free culture (AID 720685)
Summary of the method: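 Cell-free plates of MEM plus 10% FBS received 23 nL compound or DMSO vehicle; blue-channel (405/460 nm) intensity scored against triamterene as reference fluorophore.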

[6] = qHTS assay to test for compound auto fluorescence at 535 nm (green) in HepG2 cell free culture (AID 720686)
[7] = qHTS assay to test for compound auto fluorescence at 460 nm (blue) in HepG2 cells (AID 720687)
Summary of the method: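 Blue-channel autofluorescence (Ex/Em 405/460 nm, triamterene-equivalent) was measured after 1 hr compound exposure at 37 C, 5% CO2. Cells were HepG2, plated overnight at 37 C in MEM plus 10% FBS.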

[8] = biological target: Glucocorticoid receptor (Homo sapiens) (UniProt P04150); experiment: qHTS assay to identify small molecule agonists of the glucocorticoid receptor (GR) signaling pathway (AID 720691; active means well fitted activation curve with a large enough effect in the signal ratio in the repeat runs, not every such curve was filed as active; the % refers to the signal ratio)
Chain of Glucocorticoid receptor (Homo sapiens) (P04150 whole entry, looked up): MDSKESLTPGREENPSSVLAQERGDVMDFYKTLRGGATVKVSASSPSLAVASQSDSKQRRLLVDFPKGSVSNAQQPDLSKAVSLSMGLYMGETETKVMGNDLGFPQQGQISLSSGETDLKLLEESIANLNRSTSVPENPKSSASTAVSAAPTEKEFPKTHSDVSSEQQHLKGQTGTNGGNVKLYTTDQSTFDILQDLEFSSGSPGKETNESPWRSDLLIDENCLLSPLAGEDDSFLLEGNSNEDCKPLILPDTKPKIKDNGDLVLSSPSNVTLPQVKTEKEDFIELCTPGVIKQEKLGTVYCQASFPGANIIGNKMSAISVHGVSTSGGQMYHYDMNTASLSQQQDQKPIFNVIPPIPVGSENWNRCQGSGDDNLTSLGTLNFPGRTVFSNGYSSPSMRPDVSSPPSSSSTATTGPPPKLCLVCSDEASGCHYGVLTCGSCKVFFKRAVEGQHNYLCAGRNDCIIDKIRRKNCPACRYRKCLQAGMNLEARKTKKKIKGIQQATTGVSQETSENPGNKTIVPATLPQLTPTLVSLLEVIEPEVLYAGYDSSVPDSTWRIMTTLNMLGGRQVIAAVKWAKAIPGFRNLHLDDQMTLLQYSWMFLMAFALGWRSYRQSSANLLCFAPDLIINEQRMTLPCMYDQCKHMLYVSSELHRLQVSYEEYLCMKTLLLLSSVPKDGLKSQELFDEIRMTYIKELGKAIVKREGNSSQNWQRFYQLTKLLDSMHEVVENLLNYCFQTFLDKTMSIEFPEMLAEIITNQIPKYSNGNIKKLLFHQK
Summary of the method: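 A HeLa cervical cancer line expressing GR and a glucocorticoid response element-driven beta-lactamase gene is treated with compounds for 18 h; LiveBLAzer B/G FRET substrate is then applied and fluorescence read.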

[9] = biological target: Glucocorticoid receptor (Homo sapiens) (UniProt P04150); experiment: qHTS assay to identify small molecule antagonists of the glucocorticoid receptor (GR) signaling pathway (AID 720692; active means well fitted inhibition curve with a large enough effect in the signal ratio in the repeat runs, not every such curve was filed as active; the % refers to the signal ratio)
Summary of the method: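 GRE-bla HeLa line, dex-stimulated (5 nM final). Compound exposure 18 h, 37 C. Beta-lactamase FRET read after 2 h RT substrate.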

[10] = qHTS assay to identify small molecule antagonists of the glucocorticoid receptor (GR) signaling pathway - cell viability counter screen (AID 720693); further: nearly all actives have a fitted effect of over 55% in size
[11] = qHTS assay for identifying genotoxic compounds that show differential cytotoxicity against isogenic chicken DT40 cell lines with known DNA damage response pathways - wild type cell line (AID 743012); further: nearly all actives have a fitted effect of over 60% in size; further: potency means the concentration at half of the fitted maximal effect
Summary of the method: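 300 wt DT40 cells/well; cpd (DMSO) pintool-transferred after ~0.5 h at 37 C/5% CO2; 40 h incubation; CellTiter-Glo added, 30 min RT; luminescence read.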

[12] = qHTS assay for identifying genotoxic compounds that show differential cytotoxicity against isogenic chicken DT40 cell lines with known DNA damage response pathways - Rev3 mutant cell line (AID 743014); further: nearly all actives have a fitted effect of over 55% in size; further: potency means the concentration at half of the fitted maximal effect
[13] = qHTS assay to identify small molecule antagonists of the androgen receptor (AR) signaling pathway - cell viability counter screen (AID 743033; further: nearly all actives have a fitted effect of over 45% in size; further: potency means the concentration at half of the fitted maximal effect)
[14] = qHTS assay to identify small molecule antagonists of the androgen receptor (AR) signaling pathway using the MDA cell line - cell viability counter screen (AID 743041; further: nearly all actives have a fitted effect of over 45% in size; further: potency means the concentration at half of the fitted maximal effect)
Summary of the method: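 Viability read by CellTiter-Fluor fluorescence in the same wells as the antagonist screen, added after 15.5 h of a 16 h, 37C exposure. Human breast carcinoma MDA-kb2 AR-luc cells, compounds co-dosed with agonist R1881.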

[15] = qHTS assay to test for compound auto fluorescence at 590 nm (red) in HEK293 cell free culture (AID 720683)
Summary of the method: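 Red-channel autofluorescence of compounds in culture medium (DMEM, 10% FBS), no cells, measured at 540/590 nm. Rose Bengal sodium is the reference fluorophore for equivalence.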

[16] = qHTS assay for identifying genotoxic compounds that show differential cytotoxicity against isogenic chicken DT40 cell lines with known DNA damage response pathways - Rad54/Ku70 mutant cell line (AID 743015); further: nearly all actives have a fitted effect of over 60% in size; further: potency means the concentration at half of the fitted maximal effect
[17] = biological target: Androgen receptor (Homo sapiens) (UniProt P10275); experiment: qHTS assay to identify small molecule antagonists of the androgen receptor (AR) signaling pathway (AID 743035; active means well fitted inhibition curve with a large enough effect in the signal ratio in the repeat runs, not every such curve was filed as active; the % refers to the signal ratio)
Chain of Androgen receptor (Homo sapiens) (P10275 whole entry, looked up): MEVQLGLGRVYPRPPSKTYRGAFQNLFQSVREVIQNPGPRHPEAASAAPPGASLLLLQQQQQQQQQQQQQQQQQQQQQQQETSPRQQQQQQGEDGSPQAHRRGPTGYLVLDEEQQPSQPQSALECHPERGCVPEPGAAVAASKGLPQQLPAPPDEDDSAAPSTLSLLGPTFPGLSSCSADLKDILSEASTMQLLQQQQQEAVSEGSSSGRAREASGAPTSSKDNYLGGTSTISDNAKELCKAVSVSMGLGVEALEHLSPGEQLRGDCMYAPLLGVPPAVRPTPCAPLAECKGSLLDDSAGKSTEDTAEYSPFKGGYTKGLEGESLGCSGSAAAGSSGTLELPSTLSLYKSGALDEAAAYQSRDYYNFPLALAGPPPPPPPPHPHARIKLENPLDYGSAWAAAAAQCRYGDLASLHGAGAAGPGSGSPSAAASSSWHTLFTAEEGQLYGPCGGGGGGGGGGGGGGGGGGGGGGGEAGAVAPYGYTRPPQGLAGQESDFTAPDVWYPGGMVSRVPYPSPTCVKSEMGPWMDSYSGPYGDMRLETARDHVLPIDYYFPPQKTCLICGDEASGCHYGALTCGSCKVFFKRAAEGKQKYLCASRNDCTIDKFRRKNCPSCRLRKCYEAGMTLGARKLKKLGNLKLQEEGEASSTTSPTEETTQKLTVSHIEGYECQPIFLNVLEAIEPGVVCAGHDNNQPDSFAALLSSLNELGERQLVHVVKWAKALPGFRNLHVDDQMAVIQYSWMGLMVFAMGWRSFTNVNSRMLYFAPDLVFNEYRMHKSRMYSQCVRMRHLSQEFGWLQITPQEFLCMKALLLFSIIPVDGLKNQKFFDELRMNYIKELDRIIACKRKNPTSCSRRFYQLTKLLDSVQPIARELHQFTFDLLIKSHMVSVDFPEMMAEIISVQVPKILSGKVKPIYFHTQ
Summary of the method: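 In this cell-based reporter screen, compounds were tested in concentration series against R1881-activated HEK293 cells expressing beta-lactamase under UAS control; after 16 h at 37C, FRET substrate was added and fluorescence read 2 h later.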

[18] = biological target: Androgen receptor (Homo sapiens) (UniProt P10275); experiment: qHTS assay to identify small molecule agonists of the androgen receptor (AR) signaling pathway (AID 743036; active means well fitted activation curve with a large enough effect in the signal ratio in the repeat runs, with a control signal flat, not every such curve was filed as active; the % refers to the signal ratio)
Summary of the method: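 AR-bla HEK293 cells, 2,000/well; 4 h preincubation 37C/5% CO2; compound (DMSO) 16 h at 37C; LiveBLAzer B/G FRET substrate 2 h RT; fluorescence intensity read-out.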

[19] = biological target: Androgen receptor (Homo sapiens) (UniProt P10275); experiment: qHTS assay to identify small molecule agonists of the androgen receptor (AR) signaling pathway using the MDA cell line (AID 743040; further: nearly all actives have a fitted effect of over 20% in size)
Summary of the method: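 Luciferase agonist assay: 16 h compound exposure at 37C without CO2 in MDA-kb2 AR-luc cells, whose MMTV promoter responds to both AR and GR. Luminescence measured after 30 min room-temperature incubation with ONE-Glo.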

[20] = biological target: Androgen receptor (Homo sapiens) (UniProt P10275); experiment: qHTS assay to identify small molecule antagonists of the androgen receptor (AR) signaling pathway using the MDA cell line (AID 743042; further: nearly all actives have a fitted effect of over 55% in size)
Summary of the method: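 Antagonist mode: compounds plus R1881 agonist added to MDA-kb2 AR-luc cells, incubated 16 h at 37C. Luciferase reporter luminescence quantified, with multiplexed CellTiter-Fluor readout for cell viability.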

SMILES	outcome [1]	outcome [2]	outcome [3]	outcome [4]	outcome [5]	outcome [6]	outcome [7]	outcome [8]	Potency [9]	Potency [10]	Potency [11]	Potency [12]	Potency [13]	Potency [14]	outcome [15]	Potency [16]	outcome [17]	outcome [18]	outcome [19]	Potency [20]
CCCCCCCCCCCCOS(=O)(=O)O	inactive	inactive	inactive	inactive	inactive	inactive	inactive	inactive	inactive	inactive	inactive	inactive	inactive	inactive	–	–	–	–	–	–
O=c1[nH]c(=O)n(Cl)c(=O)n1Cl	inactive	inactive	inactive	inactive	inactive	–	inactive	inactive	inactive	–	inactive	inactive	inactive	inactive	–	–	–	–	–	–
C[N+](C)(C)Cc1ccccc1	inactive	inactive	inactive	inactive	inactive	inactive	inactive	inactive	inactive	–	inactive	inactive	inactive	inactive	–	–	–	–	–	–
Nc1ccc(-c2ccc(N)cc2)cc1	inactive	inactive	inactive	inactive	inactive	inactive	inactive	inactive	inactive	–	–	61.1 µM (active)	inactive	inactive	inactive	–	–	–	–	–
O=C(O)C(Cl)(Cl)Cl	inactive	inactive	inactive	inactive	inactive	inactive	inactive	–	–	–	inactive	inactive	inactive	inactive	–	–	–	–	–	–
CC[n+]1ccccc1	–	inactive	inactive	inactive	inactive	inactive	inactive	–	–	–	inactive and 241 nM (active)	inactive and 171 nM (active)	inactive and 21.7 µM (active)	–	inactive	inactive and 136 nM (active)	–	–	–	–
COc1ccc(N)cc1	inactive	inactive	inactive	inactive	inactive	–	inactive	inactive	inactive	–	inactive	60.6 µM (active) and 45.4 µM (active)	inactive	inactive	–	–	–	–	–	–
CCC[N+]1(C)CCCC1	inactive	inactive	inactive	inactive	inactive	inactive	inactive	–	–	–	inactive	inactive	inactive	inactive	–	inactive	–	–	–	–
CCCCCCCCCCCCCCCCn1cc[n+](C)c1	inactive	inactive	inactive	inactive	inactive	inactive	inactive	inactive	inactive	–	–	–	–	–	–	–	–	–	–	–
O=C(O)CC(O)(CC(=O)O)C(=O)O	–	inactive	inactive	inactive	inactive	inactive	inactive	–	–	inactive	inactive	inactive	inactive	inactive	inactive	–	–	–	–	–
O=C(O)COc1ccc(Cl)cc1Cl	inactive	inactive	inactive	inactive	inactive	–	inactive	inactive	inactive	inactive	inactive	inactive	inactive	inactive	–	–	–	–	–	–
Nc1ccc(Cl)cc1	–	inactive	inactive	inactive	inactive	–	inactive	inactive	inactive	–	inactive	inactive	inactive	inactive	inactive	–	–	–	–	–
CC(Cl)(Cl)C(=O)O	inactive	inactive	inactive	inactive	inactive	inactive	inactive	inactive	inactive	–	inactive	inactive	inactive	inactive	inactive	–	–	–	–	–
CCCn1cc[n+](C)c1	–	inactive	inactive	inactive	inactive	–	inactive	inactive	inactive	–	inactive	inactive	inactive	inactive	inactive	inactive	–	–	–	–
CNC	–	inactive	inactive	inactive	inactive	–	inactive	inactive	inactive	–	–	–	inactive	inactive	inactive	–	–	–	–	–
CCCC[N+]1(C)CCCCC1	inactive	inactive	inactive	inactive	inactive	inactive	inactive	–	–	–	inactive	inactive	inactive	inactive	–	–	–	–	–	–
Cc1cc(Cl)ccc1OCC(=O)O	inactive	inactive	inactive	inactive	inactive	–	inactive	inactive	inactive	–	inactive	inactive	inactive	inactive	–	–	inactive	inactive	inactive	inactive
CC(=O)O	inactive	inactive	inactive	inactive	inactive	–	inactive	–	–	–	inactive	inactive	inactive	inactive	–	–	–	–	–	–
O=c1nc(O)n(Cl)c(=O)n1Cl	inactive	inactive	inactive	inactive	inactive	–	inactive	inactive	inactive	–	inactive	inactive	inactive	inactive	–	inactive	–	–	–	–

SMILES	outcome [1]	outcome [2]	outcome [3]	outcome [4]	outcome [5]	outcome [6]	outcome [7]	outcome [8]	Potency [9]	Potency [10]	Potency [11]	Potency [12]	Potency [13]	Potency [14]	outcome [15]	Potency [16]	outcome [17]	outcome [18]	outcome [19]	Potency [20]
COP(=O)(OC)C(O)C(Cl)(Cl)Cl (configuration not stated)	inactive	inactive	inactive	inactive	inactive	inactive	inactive	inactive	inactive	inactive	inactive	inactive	inactive	inactive	inactive	–	–	–	–	–
CN(C)[C@@H]1C(=O)C(C(N)=O)=C(O)[C@@]2(O)C(=O)C3=C(O)c4c(O)cccc4[C@@](C)(O)[C@H]3[C@H](O)[C@@H]12	–	inactive	inactive	inactive	inactive	inactive	inactive	–	–	–	inactive and 68 µM (active) and 43.3 µM (active)	inactive and 43.3 µM (active)	inactive	inactive	inactive	–	–	–	–	–
CCCCCCCCCCCCn1cc[n+](C)c1	–	inactive	inactive	inactive	inactive	inactive	inactive	inactive	inactive	–	–	–	–	–	inactive	–	–	–	–	–
N#CS	inactive	inactive	inactive	inactive	inactive	–	inactive	inactive	inactive	inactive	inactive	inactive	inactive	inactive	inactive	–	–	–	–	–
O=[N+]([O-])c1ccccc1O	inactive	inactive	inactive	inactive	inactive	–	inactive	inactive	inactive	–	inactive	inactive	inactive	inactive	inactive	inactive	–	–	–	–
CCC(=O)C(CC(C)N(C)C)(c1ccccc1)c1ccccc1 (configuration not stated)	inactive	inactive	inactive	inactive	inactive	–	inactive	inactive	inactive	–	24.4 µM (active) and 41.5 µM (active)	48.8 µM (active) and 60.7 µM (active) and 46.6 µM (active)	inactive	inactive	inactive	43.5 µM (active) and 41.5 µM (active)	inactive	inactive	inactive	inactive
Cc1cc(Cl)ccc1N	–	inactive	inactive	inactive	inactive	inactive	inactive	inactive	inactive	–	inactive	inactive	inactive	inactive	inactive	inactive	–	–	–	–
CC[N+]1(C)CCCC1	inactive	inactive	inactive	inactive	inactive	–	inactive	inactive	inactive	inactive	inactive and 971 nM (active)	inactive and 612 nM (active)	inactive	inactive	inactive	–	–	–	–	–
O=S(=O)(O)O	inactive	inactive	inactive	inactive	inactive	–	inactive	–	–	inactive	inactive and 27.3 µM (active)	inactive and 61.1 µM (active)	inactive	inactive	–	–	–	–	–	–
O=C(O)C(Cl)Cl	inactive	inactive	inactive	inactive	inactive	inactive	inactive	inactive	inactive	inactive	inactive	inactive	inactive	inactive	inactive	inactive	–	–	–	–
CCCCCCCCCCCC(=O)O	inactive	inactive	inactive	inactive	inactive	–	inactive	–	–	–	inactive	inactive	inactive	inactive	–	–	–	–	–	–
C1CCC(NC2CCCCC2)CC1	inactive	inactive	inactive	inactive	inactive	–	inactive	inactive	inactive	–	inactive	inactive	inactive	inactive	–	inactive	–	–	–	–
CCCCCCCCn1cc[n+](C)c1	inactive	inactive	inactive	inactive	inactive	–	inactive	–	–	inactive	–	–	15.4 µM (active) and 11.1 µM (active)	2.71 µM (active) and 1.53 µM (active) and 1.55 µM (active)	inactive	–	–	–	–	–
CCCC[N+]1(C)CCCC1	–	inactive	inactive	inactive	inactive	inactive	inactive	–	–	–	inactive	inactive	inactive	inactive	–	–	–	–	–	–
CCOP(=S)(OCC)Oc1ccc2c(C)c(Cl)c(=O)oc2c1	–	inactive	inactive	inactive	inactive	–	inactive	inactive	–	–	inactive and 17.2 µM (active)	inactive and 19.3 µM (active)	inactive	inactive	inactive	–	–	–	–	–
COc1ccccc1N	–	inactive	inactive	inactive	inactive	–	inactive	–	–	inactive	inactive	inactive	inactive	inactive	–	–	–	–	–	–
O=P1(N(CCCl)CCCl)NCCCO1 (configuration not stated)	–	inactive	inactive	inactive	inactive	inactive	inactive	inactive	inactive	–	inactive	inactive	inactive	inactive	–	–	–	–	–	–
Oc1ccccc1-c1ccccc1	–	inactive	inactive	inactive	inactive	–	inactive	–	–	–	inactive	inactive	inactive	inactive	inactive	–	–	–	–	–
CCCC[n+]1ccc(C)cc1	–	inactive	inactive	inactive	inactive	–	inactive	–	–	–	inactive and 54.2 µM (active)	inactive and 60.8 µM (active)	inactive	inactive	–	–	–	–	–	–

— PubChem BioAssay (Tox21)
